Shown is part of a subset that was picked to be rich in hits.
VHR inh color: inhibitors of human VHR1 phosphatase (DUSP3). P51452. recombinant VHR phosphatase, colorimetric substrate read-out. inhibition, % at 20 µM. 0.7% of 50,000 active. AID 1992; in the data active = inhibition above about 60%
Target sequence (P51452 whole entry, looked up): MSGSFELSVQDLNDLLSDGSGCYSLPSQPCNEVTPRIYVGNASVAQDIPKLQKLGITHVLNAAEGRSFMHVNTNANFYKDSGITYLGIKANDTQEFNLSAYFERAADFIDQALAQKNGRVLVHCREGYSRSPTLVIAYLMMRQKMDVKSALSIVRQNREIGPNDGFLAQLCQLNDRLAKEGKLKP
An asterisk follows results filed as active.

SMILES	VHR inh color
Cc1ccc(S(=O)(=O)/N=C2\C=CC(=O)C=C2Cl)cc1	60
CC12CC(O)C3(F)C(CCC4=CC(=O)C=CC43C)C1CC=C2C(=O)CO (stereo not drawn)	3
CCOc1cc(-c2ccc(O)cc2)cc(=O)c2c(C)oc(C)c12	-12
Cc1ccc(-c2ccccc2)n1-c1ccc(O)c(C(=O)O)c1	99*
COC(=O)c1ccc(C2Nc3cc(C)c(C)cc3NC3=C2C(=O)CC(C)(C)C3)cc1 (stereo not drawn)	6
O=C1NC(=S)/C(=C\c2ccc(-c3ccc([N+](=O)[O-])cc3)o2)S1	100*
CCOc1ccc(Cl)cc1/C=C1\C(=N)N2N=C(CC)SC2=NC1=O	-9
CCOC(=O)C1=NNC2C(=O)N(c3ccc(Cl)cc3Cl)C(=O)C12 (stereo not drawn)	116*
O=[N+]([O-])c1ccc2c(c1)C1C=CCC1C(c1ccc(Cl)cc1)N2 (stereo not drawn)	-8
COc1ccccc1C1Nc2ccc(C(=O)c3ccccc3)cc2NC2=C1C(=O)CCC2 (stereo not drawn)	-6
CCN=C(Nc1ccc2c(c1)OCO2)SC1CC(=O)N(c2ccc(Cl)cc2)C1=O (stereo not drawn)	-1
CC1(C)C(C(=O)Nc2cccc3ccccc23)C1(C)C	-9
COC(=O)c1c(N)sc2c1CCC(c1ccccc1)C2 (stereo not drawn)	12
Cc1cc(C)c2oc(-c3ccc(C)c(NC(=O)c4cccs4)c3)nc2c1	2
CCN(CC)c1ccc(Nc2nc(-c3c(C)nc4ccccn34)cs2)cc1	55
Cc1ccc(-c2nc3ccccc3c(=O)n2-c2cccnc2)cc1	13
COc1cccc(NC(=O)C2(C)CC3c4ccccc4C2c2ccccc23)c1 (stereo not drawn)	-16
O=C(O)CCN1C(=O)/C(=C/c2ccc(Cl)c([N+](=O)[O-])c2)SC1=S	-16
CCOC(=O)c1c(NC(=S)Nc2ccc(C)cc2)sc2c1CCN(Cc1ccccc1)C2	68*
COc1cc(/C=c2/sc3nc4c(Br)c(C)c(C)cc4n3c2=O)ccc1OCC(=O)O	8
O=C(O)C1CCCCC1C(=O)N1CCN(c2cccc(Cl)c2)CC1 (stereo not drawn)	-18
Cc1ccc(C2=C/C(=C\c3cc([N+](=O)[O-])ccc3Cl)C(=O)O2)cc1	7
Cc1cccc(N2C(=O)NC(=O)/C(=C\c3ccc(-c4ccccc4C(=O)O)o3)C2=O)c1	-4
Cc1[nH]n(-c2ccccc2)c(=S)c1C=Nc1ccc(Br)cc1	26
O=C(/C=C/c1ccco1)NC(=S)NCc1ccccc1	75*
SMILES	VHR inh color
O=C1CC(c2ccccc2)CC2=C1C(c1ccc(Cl)c(Cl)c1)Nc1ccccc1N2 (stereo not drawn)	-17
c1ccc(NC2=Nc3cccc4cccc2c34)cc1	-9
O=C(Cn1cc(/C=C2\SC(=O)NC2=O)c2ccccc21)Nc1ccccc1	4
CCOC(=O)c1c(NC(=O)c2cccc(OC)c2)sc(C(=O)Nc2ccccc2OC)c1C	1
O=C(O)CCCN1C(=O)/C(=C/C=C/c2ccccc2)SC1=S	3
N#Cc1c(N)[nH]c(=S)c(C#N)c1-c1cccc([N+](=O)[O-])c1	2
O=C(O)C(Cc1ccccc1)N1C(=O)/C(=C/c2cccc3ccccc23)SC1=S (stereo not drawn)	-13
Cc1cc(C(=O)N(Cc2ccccc2)Cc2ccccc2)ccc1[N+](=O)[O-]	-6
COc1ccc(/C=C2\SC(=O)N(c3c(C)n(C)n(-c4ccccc4)c3=O)C2=O)cc1	16
COc1ccc(C(=O)N2CCNCC2)cc1OC	-11
Clc1ccccc1CSc1nnnn1-c1ccccc1	-4
N#CC1=C(S)NC(=O)C(C#N)C12CCCCC2 (stereo not drawn)	81*
CCN1C(=O)C(=Cc2cccn2-c2ccc([N+](=O)[O-])cc2)C(=O)N(CC)C1=S	73*
Cc1ccc(/C=C2\SC(=S)N(CC(=O)O)C2=O)o1	27
CCOc1ccc(NC(=O)/C=C/c2ccc([N+](=O)[O-])cc2)cc1	-1
Cc1cccc(NCC(O)Cn2c3ccccc3c3ccccc32)c1C (stereo not drawn)	-4
C=CCc1cccc(/C=N/NC(=O)c2cccc(N3CCCC3=O)c2)c1O	10
O=C1NC(=O)N(c2ccc(Cl)cc2)C(=O)/C1=C/c1ccccc1	-29
CCC(Sc1nc2ccccc2[nH]1)C(=O)Nc1cccc2ccccc12 (stereo not drawn)	2
CCN1C(=O)/C(=C/c2ccc(N3CCCC3)cc2)C(=O)NC1=S	33
Cc1ccc(-c2ccccc2)n1-c1ccc(C(=O)O)cc1	6
Cc1nc(C)c(-c2csc(Nc3ccc(O)cc3)n2)s1	68
C(=N\n1cnnc1)/c1ccc(OCCOc2ccc(C3CCCCC3)cc2)cc1	106*
CCC1(C)CC(CC#N)(c2ccc(OC)cc2)CCO1 (stereo not drawn)	-16
O=C(NCc1cccnc1)c1cc(-c2ccccc2)nc2ccccc12	4
SMILES	VHR inh color
O=C(NC(Cc1ccccc1)C(=O)Nc1ccccc1)OCc1ccccc1 (stereo not drawn)	4
COc1ccc(/C=C2\C(=O)NC(=S)N(c3ccc(Br)cc3C)C2=O)cc1OC	98
COc1ccc2c(c1)N(C(=O)CN1C(=O)c3ccccc3C1=O)C(C)(C)c1ssc(=S)c1-2	-14
CN1C(=O)NC(=O)/C(=C/c2ccc(I)o2)C1=O	2
O=C1/C(=C\c2ccc(-c3cccc(Cl)c3)o2)SC(=S)N1CCS(=O)(=O)O	91*
COc1cccc(N2C(=O)CC(N3CCCCC3)C2=O)c1 (stereo not drawn)	101*
CCCC1=NN2C(=N)/C(=C/c3ccc4c(c3)OCO4)C(=O)N=C2S1	105*
CC(C(=O)O)N1C(=O)/C(=C/c2cccs2)SC1=S (stereo not drawn)	-5
Cc1cc(C)nc(NS(=O)(=O)c2ccc(Nc3nc(-c4sc(N)nc4C)cs3)cc2)n1	67*
CCOC(=O)C1=NNC(C(=O)c2ccccc2)C1c1ccc(Br)cc1 (stereo not drawn)	0
O=C1NN(c2ccc(F)cc2)C(=O)/C1=C\c1ccc(-c2cccc(C(=O)O)c2)o1	-10
CCc1c(C)sc(NC(=O)c2ccc(Cl)cc2)c1C(N)=O	-6
O=C1NC(=S)N(c2ccc(Br)cc2)C(=O)/C1=C/C=C/c1ccccc1	24
Cn1cccc1/C=C1/C(=O)NC(=S)N(c2cccc(Cl)c2)C1=O	75*
COc1ccccc1C/C(N)=N/OC(=O)c1cccc(I)c1	-7
CCn1c(C)nc2c(CN(C)C)c(O)ccc21	25
C/C(=N\Nc1cc(-c2ccccc2)nc(C)n1)c1ccc(N)cc1	-32
C=CCN1C(=O)/C(=C/c2ccc(C)cc2)SC1=S	-13
COc1cc(C2Nc3cc(C)c(C)cc3NC3=C2C(=O)CC(C)(C)C3)cc(Br)c1OC (stereo not drawn)	2
C=CCN1C(=O)C(Cc2ccc(F)cc2)S/C1=N\N=C\c1ccco1 (stereo not drawn)	-8
O=C(Nc1ccccc1)O/N=C/c1c(F)cccc1Cl	-20
O=C1CC(c2ccc(F)c(Br)c2)c2ccc3ccccc3c2N1 (stereo not drawn)	-8
O=C1CC(c2ccccc2)CC2=C1C(c1cccc(C(F)(F)F)c1)Nc1ccccc1N2 (stereo not drawn)	-10
COc1ccc(-c2nc3sc4c(c3c(=O)[nH]2)CCCC4)cc1C	61*
COc1ccc(C(=O)Nc2cc(C)cc(C)c2)c(OC)c1	6
S=C(NCCN1CCOCC1)Nc1ccccc1	99*
Cc1ccc(C)n1-c1ccc(Cl)c(C(=O)O)c1	-6
Cc1cc(/C=N\Nc2ccc([N+](=O)[O-])cn2)c(C)n1-c1ccc(O)cc1	85*
Cc1ccc(C)n1-c1ccc(C(=O)O)c(Cl)c1	47

From PubChem BioAssay
